PubChem BioAssay AID1159580 (chemical genetic matrix, 2015)
Values joined by “and” are separate entries in the source; they are usually repeats but may differ in a detail not shown here. Equal values may be shown once. The campaign covered roughly 5,500 compounds. About 2,000 (36%) were called active. Roughly 18% stayed inconclusive and do not appear here. No stated cut-off is given here; in the data, active means normalized growth mostly below about 0.91 (no sharp cut-off); inconclusive means no clear call, values can overlap the other calls; inactive means mostly above about 0.92. This is one part of the list.

Test: chemical genetic growth profiling, strain panel (AID 1159580);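 further: tested at 20 µM; growth read once vehicle control cultures reached saturation at 30 °C; 1 = growth at the plate median or of vehicle wells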
Conditions: S. cerevisiae deletion strains, growth OD

Measured: normalized growth

CCN(CC)CCNC(=O)c1cc(Br)c(N)cc1OC
inactive: locus YAL021C, strain ccr4, stronger effect = lower value 0.984 | locus YAL026C, strain drs2, stronger effect = lower value 0.997 | locus YAL030W, strain snc1, stronger effect = lower value 0.997 | locus YBL061C, strain skt5, stronger effect = lower value 0.992 | locus YBR009C, strain hhf1, stronger effect = lower value 1.02 | locus YBR021W, strain FUR4, stronger effect = lower value 1.03 | locus YBR023C, strain chs3, stronger effect = lower value 0.992 | locus YBR171W, strain sec66, stronger effect = lower value 0.983 | locus YBR229C, strain ROT2, stronger effect = lower value 0.957 | locus YBR231C, strain swc5, stronger effect = lower value 0.981 | locus YBR279W, strain paf1, stronger effect = lower value 0.991 | locus YCL011C, strain gbp2, stronger effect = lower value 0.978 | locus YCL016C, strain dcc1, stronger effect = lower value 0.992 | locus YCL029C, strain bik1, stronger effect = lower value 0.989 | locus YCL061C, strain MRC1, stronger effect = lower value 0.984 | locus YCL069W, strain vba3, stronger effect = lower value 0.987 | locus YCR088W, strain abp1, stronger effect = lower value 0.981 | locus YDL005C, strain med2, stronger effect = lower value 0.989 | locus YDL035C, strain GPR1, stronger effect = lower value 0.986 | locus YDL040C, strain nat1, stronger effect = lower value 1 | locus YDL074C, strain BRE1, stronger effect = lower value 0.947 | locus YDL101C, strain DUN1, stronger effect = lower value 0.976 | locus YDL134C, strain PPH21, stronger effect = lower value 1.01 | locus YDL185W, strain tfp1, stronger effect = lower value 0.983 | locus YDL192W, strain arf1, stronger effect = lower value 0.983 | locus YDR001C, strain nth1, stronger effect = lower value 0.979 | locus YDR069C, strain doa4, stronger effect = lower value 1.01 | locus YDR101C, strain arx1, stronger effect = lower value 0.979 | locus YDR137W, strain rgp1, stronger effect = lower value 1.04 | locus YDR159W, strain sac3, stronger effect = lower value 1 | locus YDR162C, strain NBP2, stronger effect = lower value 1 | locus YDR195W, strain ref2 0.967 | locus YDR297W, strain sur2, stronger effect = lower value 0.976 | locus YDR318W, strain mcm21, stronger effect = lower value 1 | locus YDR334W, strain swr1, stronger effect = lower value 0.954 | locus YDR335W, strain msn5, stronger effect = lower value 0.987 | locus YDR388W, stronger effect = lower value 0.989 | locus YDR392W, strain spt3, stronger effect = lower value 0.932 | locus YDR502C, strain sam2, stronger effect = lower value 0.983 | locus YEL003W, strain gim4, stronger effect = lower value 0.979 | locus YEL037C, strain rad23, stronger effect = lower value 0.985 | locus YEL061C, strain CIN8 (second series), stronger effect = lower value 0.982 | locus YEL061C, strain CIN8, stronger effect = lower value 0.978 | locus YER015W, strain faa2, stronger effect = lower value 0.986 | locus YER016W, strain bim1, stronger effect = lower value 0.997 | locus YER110C, stronger effect = lower value 0.978 | locus YER111C, strain swi4, stronger effect = lower value 1.01 | locus YER155C, strain BEM2 (second series), stronger effect = lower value 1 | locus YER155C, strain BEM2, stronger effect = lower value 1 | locus YER167W, strain BCK2, stronger effect = lower value 1.01 | locus YFR010W, strain ubp6, stronger effect = lower value 0.984 | locus YGL078C, strain dbp3, stronger effect = lower value 0.974 | locus YGL086W, strain mad1, stronger effect = lower value 0.98 | locus YGL167C, strain pmr1, stronger effect = lower value 0.98 | locus YGL173C, strain kem1, stronger effect = lower value 0.991 | locus YGL227W, strain vid30, stronger effect = lower value 0.995 | locus YGL240W, strain doc1, stronger effect = lower value 0.993 | locus YGL248W, strain PDE1, stronger effect = lower value 0.971 | locus YGL253W, strain hxk2, stronger effect = lower value 0.982 | locus YGR078C, strain PAC10, stronger effect = lower value 0.975 | locus YGR135W, strain pre9, stronger effect = lower value 1.04 | locus YGR252W, strain gcn5, stronger effect = lower value 1.02 | locus YHR013C, strain ard1, stronger effect = lower value 0.972 | locus YHR027C, strain rpn1, stronger effect = lower value 0.976 | locus YHR030C, strain SLT2, stronger effect = lower value 0.997 and 0.978 | locus YHR079C, strain IRE1 (second series), stronger effect = lower value 0.989 | locus YHR079C, strain IRE1, stronger effect = lower value 1 | locus YHR094C, strain hxt1, stronger effect = lower value 0.985 | locus YHR129C, strain ARP1, stronger effect = lower value 1 | locus YHR142W, strain chs7, stronger effect = lower value 0.97 | locus YHR200W, strain rpn10, stronger effect = lower value 0.994 | locus YIL066C, strain RNR3, stronger effect = lower value 0.965 | locus YIL073C, strain SPO22, stronger effect = lower value 1.04 | locus YIL125W, strain kgd1, stronger effect = lower value 0.985 | locus YIR030C, strain dcg1, stronger effect = lower value 0.986 | locus YJL092W, strain hpr5, stronger effect = lower value 0.973 | locus YJL095W, strain BCK1 (second series), stronger effect = lower value 0.99 | locus YJL095W, strain BCK1, stronger effect = lower value 0.962 and 0.993 | locus YJL115W, strain asf1, stronger effect = lower value 0.966 | locus YJL129C, strain trk1, stronger effect = lower value 0.99 | locus YJL134W, strain LCB3, stronger effect = lower value 0.994 | locus YJL154C, strain vps35, stronger effect = lower value 0.986 | locus YJL164C, strain tpk1, stronger effect = lower value 1.01 | locus YJL166W, strain qcr8, stronger effect = lower value 0.998 | locus YJL168C, strain set2, stronger effect = lower value 0.987 | locus YJL187C, strain SWE1 (second series), stronger effect = lower value 0.944 | locus YJL187C, strain SWE1, stronger effect = lower value 0.993
